# From PubChem BioAssay
# The source made the active and inactive calls. Unless noted, how the calls were made is not given here.
# Columns and labels:
# [1] = HepG2 liver cancer cell viability effects, profiling panel, resazurin fluorescence, 24 h, PK04 Diversity Set (AID 1172); settings: higher = more signal
# [2] = basal S. cerevisiae growth modulation, no modifier, primary screen, OD600, strain BY4716, 24 h, basal condition (AID 1173); settings: OD600, 24 h, higher = more signal, called active from +8 up or from −8 down
# [3] = MM1S myeloma cell viability, profiling panel, resazurin fluorescence, basal, 24 h, PK04 Diversity Set (AID 1174); settings: higher = more signal, called active from +8 up or from −8 down;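 further: MM1S multiple myeloma cell line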
# [4] = biological target: Dihydroorotate dehydrogenase (quinone), mitochondrial (Plasmodium falciparum (isolate 3D7)) (UniProt Q08210); assay: PfDHODH enzyme inhibitors, primary screen, biochemical, C-terminal His tag, absorbance 600 nm (AID 1175); settings: DCIP absorbance 600 nm, higher = more signal, called active from +8 up or from −8 down;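 further: recombinant parasite enzyme with a five histidine tag at its C terminus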
# Sequence of Dihydroorotate dehydrogenase (quinone), mitochondrial (Plasmodium falciparum (isolate 3D7)) (Q08210 whole entry, looked up): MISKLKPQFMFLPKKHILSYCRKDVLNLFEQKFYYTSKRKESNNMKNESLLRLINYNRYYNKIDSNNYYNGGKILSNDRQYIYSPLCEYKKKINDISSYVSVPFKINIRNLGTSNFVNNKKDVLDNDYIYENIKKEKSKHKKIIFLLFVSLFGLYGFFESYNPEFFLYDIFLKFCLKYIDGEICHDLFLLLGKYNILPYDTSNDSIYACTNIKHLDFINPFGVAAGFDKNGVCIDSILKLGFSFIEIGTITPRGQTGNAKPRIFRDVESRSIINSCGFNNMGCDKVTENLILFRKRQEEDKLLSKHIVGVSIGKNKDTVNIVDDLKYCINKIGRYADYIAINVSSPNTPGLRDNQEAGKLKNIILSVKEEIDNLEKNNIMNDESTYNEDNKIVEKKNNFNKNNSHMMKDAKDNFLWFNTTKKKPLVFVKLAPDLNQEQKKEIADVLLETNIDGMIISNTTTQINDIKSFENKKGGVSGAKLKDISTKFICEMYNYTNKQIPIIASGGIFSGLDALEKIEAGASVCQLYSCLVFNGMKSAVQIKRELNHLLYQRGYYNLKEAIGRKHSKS
# [5] = P. aeruginosa biofilm formation inhibitors, primary screen, strain PAO1, LB-PBS medium, absorbance 600 nm (AID 1176); settings: P. aeruginosa PAO1 growth/biofilm, A600, 12 h; higher = more signal
# [6] = S. cerevisiae RM11-1a growth modifiers, primary screen, strain RM11-1a, OD600, basal, 24 h (AID 1177); settings: OD600, 24 h, higher = more signal, called active from +8 up or from −8 down;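 further: cultures grown under basal conditions with no added stressor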
# [7] = E. coli acrAB mutant growth effects, primary screen, E. coli filamentation inducers, strain DRC39, OD650, 24 h (AID 1178); settings: higher = more signal, called active from +8 up or from −8 down;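 further: growth measured as culture turbidity by optical density at 650 nm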
# [8] = E. coli acrAB mutant growth effects, primary screen, E. coli filamentation inducers, strain DRC39, OD650, 48 h (AID 1179);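 further: screen aims at cell division blockers that make cells filament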; settings: E. coli DRC39 delta-acrAB growth, higher = more signal, called active from +8 up or from −8 down
# [9] = RPMI8226 myeloma cell viability, profiling panel, resazurin fluorescence, basal, 24 h, PK04 Diversity Set (AID 1180); settings: higher = more signal;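 further: RPMI8826 multiple myeloma cell line at 5000 cells per well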
# [10] = biological target: E3 ubiquitin-protein ligase XIAP (Homo sapiens) (UniProt P98170); assay: XIAP binders, primary screen, biophysical, small-molecule microarray, fluorescence 635 nm (AID 1181); settings: small-molecule microarray binding, higher = more signal;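 further: score merges 667 nm emission and signal to noise over triplicate slides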
# Sequence of E3 ubiquitin-protein ligase XIAP (Homo sapiens) (P98170 whole entry, looked up): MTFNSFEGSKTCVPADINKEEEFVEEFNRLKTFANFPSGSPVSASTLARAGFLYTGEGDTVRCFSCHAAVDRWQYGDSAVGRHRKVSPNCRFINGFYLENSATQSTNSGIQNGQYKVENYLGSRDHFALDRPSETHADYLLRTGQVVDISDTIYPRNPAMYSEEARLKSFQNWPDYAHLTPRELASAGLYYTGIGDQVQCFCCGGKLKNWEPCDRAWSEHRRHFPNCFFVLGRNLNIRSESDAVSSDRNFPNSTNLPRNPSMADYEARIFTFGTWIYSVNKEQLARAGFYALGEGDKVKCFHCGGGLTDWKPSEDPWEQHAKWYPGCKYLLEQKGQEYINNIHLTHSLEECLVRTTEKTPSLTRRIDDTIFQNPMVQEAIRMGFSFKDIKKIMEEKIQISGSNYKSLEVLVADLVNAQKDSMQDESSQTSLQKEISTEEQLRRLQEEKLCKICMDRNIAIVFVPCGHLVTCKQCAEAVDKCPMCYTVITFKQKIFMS
# [11] = system: XIP peptide (Xip251-270) binding; assay: small-molecule binders of XIP peptide, primary screen, biochemical, small-molecule microarray, fluorescence 635/667 nm, 0.1 µg/mL protein (AID 1182); settings: fluorescent protein binding, 635 nm, higher = more signal, called active from +8 up or from −8 down
# XIP peptide (Xip251-270) = assay: small-molecule binders of XIP peptide, primary screen, biochemical, small-molecule microarray, fluorescence 635/667 nm, 0.5 µg/mL protein (AID 1183); settings: small-molecule microarray binding, fluorescence 635 nm; higher = more signal
# [12] = Plasmodium falciparum growth inhibition, primary screen, strain 3D7, DAPI fluorescence, 100 nL (AID 1184);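 further: parasites grown inside human red blood cells in medium with human serum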; settings: P. falciparum 3D7 growth, 3 d, higher = more signal
# [13] = biological target: Homeobox protein Hox-A13 (Mus musculus) (UniProt Q62424); assay: inhibitors of HoxA13-DNA binding, primary screen, biochemical, fluorescence polarization, labeled oligonucleotide (AID 1185); settings: 15 min, higher = more signal, called active from +8 up or from −8 down
# Sequence of Homeobox protein Hox-A13 (Mus musculus) (Q62424 whole entry, looked up): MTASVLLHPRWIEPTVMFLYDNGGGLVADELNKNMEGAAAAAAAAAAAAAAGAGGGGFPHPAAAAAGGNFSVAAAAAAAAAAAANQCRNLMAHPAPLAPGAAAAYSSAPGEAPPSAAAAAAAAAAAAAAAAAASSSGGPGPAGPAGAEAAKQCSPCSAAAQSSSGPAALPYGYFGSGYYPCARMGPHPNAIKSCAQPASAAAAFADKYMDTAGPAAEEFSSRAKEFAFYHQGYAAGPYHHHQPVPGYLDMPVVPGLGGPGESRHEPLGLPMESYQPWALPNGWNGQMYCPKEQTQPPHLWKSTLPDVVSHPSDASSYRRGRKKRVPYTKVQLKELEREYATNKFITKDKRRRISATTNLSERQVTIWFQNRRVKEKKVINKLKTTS
# [14] = inhibitors of hydroxyurea-induced Chk1 phosphorylation, primary screen, imaging, HeLa, phospho-Chk1 antibody, percent positive cells (AID 1186); settings: hydroxyurea-induced phospho-Chk1 immunofluorescence imaging, higher = more signal
# [15] = inhibitors of hydroxyurea-induced Chk1 phosphorylation, primary screen, imaging, HeLa, phospho-Chk1 nuclear intensity (AID 1187); settings: hydroxyurea-induced phospho-Chk1 immunofluorescence imaging, higher = more signal
Structure (SMILES),z-score [1],z-score [2],z-score [3],composite z-score [4],z-score [5],z-score [6],z-score [7],z-score [8],z-score [9],composite z-score [10],composite z-score [11],composite z-score (XIP peptide (Xip251-270)),z-score [12],z-score [13],z-score [14],z-score [15]
CCOC(=O)C1=C[C@@H](C(C)C)N(S(=O)(=O)c2ccc(C)cc2)[C@H]1c1ccc(C(F)(F)F)cc1,-0.698,2.42 (inactive),-0.267 (inactive),0.919 (inactive),-0.0322 (inactive),2.24 (inactive),-0.227 (inactive),-0.442 (inactive),-1.58,0.109,0.438 (inactive),0.555,-1.88,-0.498 (inactive),0.389 (inactive),0.112 (inactive)
CCC#CCN(Cc1ccccc1Br)[C@H](/C=C/C1CC1)[C@@H](O)Cc1ccccc1,2.23,-3.06 (inactive),1.93 (inactive),-0.769 (inactive),0.686 (inactive),-2.7 (inactive),1.96 (inactive),0.706 (inactive),0.329,-0.144,-0.243 (inactive),0.0059,-3.17,-0.634 (inactive),-0.887 (inactive),-0.875 (inactive)
C=CCC(OC(C)=O)[C@@H]1[C@@H](N(Cc2ccc(-c3cccc(C(F)(F)F)c3)o2)C(=O)Cc2ccc(OC)cc2)c2cc(OCCCO)ccc2N1C(=O)c1ccc(-c2ccccc2)cc1 (some centres not stated),-1.35,-0.0331 (inactive),-0.0666 (inactive),0.821 (inactive),-0.24 (inactive),0.0869 (inactive),-0.165 (inactive),-0.555 (inactive),-0.197,0.125,0.169 (inactive),-0.0425,-2.78,-1.67 (inactive),0.152 (inactive),0.463 (inactive)
CC(C)NC(=O)[C@@]1(C)c2ccccc2C(=O)N(Cc2ccc(OC(F)(F)F)cc2)[C@H]1c1ccc(CO)cc1,-1.09,0.154 (inactive),0.796 (inactive),-0.852 (inactive),0.559 (inactive),0.973 (inactive),-0.048 (inactive),-0.6 (inactive),0.959,-0.217,0.697 (inactive),0.836,-1.75,-3.07 (inactive),-0.0939 (inactive),-0.0444 (inactive)
COc1ccc(C#Cc2ccc3c(c2)[C@]2(C(=O)N3)[C@H](c3ccc(O)cc3)N3[C@H](c4ccccc4)[C@H](c4ccccc4)OC(=O)[C@H]3[C@@H]2C(=O)Nc2nc3ccccc3s2)cc1,-1.11,-0.155 (inactive),0.415 (inactive),-15.8 (active),1.21 (inactive),1.2 (inactive),0.198 (inactive),0.0227 (inactive),1.07,0.289,-0.52 (inactive),0.77,-1.31,-0.76 (inactive),0.372 (inactive),0.669 (inactive)
CCOC(=O)C[C@H]1[C@H](OC(=O)c2cc3ccccc3oc2=O)[C@@H](NC(=O)c2ccccc2)c2cc(OCCCO)ccc2N1C(=O)c1ccccc1,-1.3,-1.89 (inactive),0.741 (inactive),-3.31 (inactive),-1.02 (inactive),-0.0038 (inactive),-0.397 (inactive),-0.869 (inactive),-0.171,-0.0559,-0.0879 (inactive),0.283,-1.66,-1.56 (inactive),0.171 (inactive),-0.0272 (inactive)
CC[C@@H]1C=C(C(=O)O)[C@H](c2ccc(C#N)cc2)N1S(=O)(=O)c1ccc(C)cc1,-0.835,0.965 (inactive),-0.933 (inactive),-1.93 (inactive),-0.0601 (inactive),-0.242 (inactive),-0.266 (inactive),-0.0211 (inactive),-1.21,0.0153,0.377 (inactive),-0.172,1.91,-4.62 (inactive),0.208 (inactive),-0.0106 (inactive)
CCCCN1CC=CC23O[C@@H]4/C=C\CCCOC(=O)C4[C@H]2C(=O)N(CCO)[C@@H]3C1=O (some centres not stated),-1.03,0.291 (inactive),0.294 (inactive),0.538 (inactive),-0.221 (inactive),0.507 (inactive),-0.088 (inactive),-0.389 (inactive),0.0725,0.0537,0.51 (inactive),0.157,-1.09,-5.46 (inactive),-0.302 (inactive),0.214 (inactive)
COC(=O)C1=CC(CCCO)=CC(c2cccs2)N(C)C=C1C(=O)OC (configuration not stated),-0.86,0.856 (inactive),-0.482 (inactive),0.75 (inactive),0.462 (inactive),1.13 (inactive),-0.187 (inactive),-0.532 (inactive),0.0222,0.212,0.0334 (inactive),0.819,-0.389,-7.53 (inactive),0.176 (inactive),0.219 (inactive)
COc1ccc([Si](C)(C)[C@H]2[C@H](CC(=O)N(CCO)Cc3ccccc3)O[C@@]3(C(=O)N(C)c4c(Br)cc(C)cc43)[C@@H]2C)cc1,-1.86,-2.5 (inactive),-2.84 (inactive),-0.474 (inactive),1.94 (inactive),0.257 (inactive),1.32 (inactive),0.677 (inactive),-5.31,0.868,0.159 (inactive),0.334,-2.08,-6.1 (inactive),-1.82 (inactive),-1.22 (inactive)
O=C1O[C@H](c2ccccc2)[C@H](c2ccccc2)N2[C@H]1[C@@H](C(=O)O)[C@]1(C(=O)Nc3ccc(C#CCCO)cc31)[C@H]2c1ccccc1OCCO,-0.732,-0.498 (inactive),0.716 (inactive),-0.408 (inactive),0.573 (inactive),0.626 (inactive),-0.88 (inactive),-1.22 (inactive),1.5,0.177,0.154 (inactive),0.736,-1.08,-6.55 (inactive),0.55 (inactive),0.175 (inactive)
COc1ccc(CCNC(=O)[C@@]2(Cc3ccccc3I)c3ccccc3C(=O)N(C3CCCCC3)[C@H]2c2ccc(CO)cc2)cc1,-0.0428,-0.447 (inactive),-0.0298 (inactive),-0.145 (inactive),0.462 (inactive),-2.65 (inactive),0.314 (inactive),0.197 (inactive),-0.0337,0.144,0.898 (inactive),0.372,-2.22,-2.56 (inactive),-0.312 (inactive),-0.543 (inactive)
COc1ccc([Si](C)(C)[C@@H]2[C@@H](CC(=O)N3CCC[C@H]3CO)O[C@]3(C(=O)N(Cc4cccc(N5C(=O)COc6ccccc65)c4)c4ccccc43)[C@H]2C)cc1,-1.58,0.107 (inactive),-3.43 (inactive),-1.54 (inactive),0.425 (inactive),0.0195 (inactive),0.719 (inactive),0.374 (inactive),-5.39,-0.102,0.527 (inactive),0.608,-0.317,-2.42 (inactive),-0.167 (inactive),-0.614 (inactive)
CCCCCCCCCC(O)C1C=CC2C(=O)N(c3ccccc3)C(=O)C2N1Nc1cc(OC)c(OC)c(OC)c1 (configuration not stated),-2.66,0.953 (inactive),-4.42 (inactive),-0.474 (inactive),0.711 (inactive),0.27 (inactive),-1.57 (inactive),-1.75 (inactive),-4.03,0.176,-0.26 (inactive),0.206,-0.412,-2.06 (inactive),0.297 (inactive),0.0284 (inactive)
CCCN1C(=O)[C@@]2(Cc3ccccc31)N=C(c1ccc(OCCCO)cc1)O[C@H]2c1ccccc1,0.293,-3.07 (inactive),-2 (inactive),-0.172 (inactive),-0.124 (inactive),0.806 (inactive),-0.305 (inactive),-1.03 (inactive),-1.7,-0.212,0.468 (inactive),0.828,-1.65,-6.04 (inactive),-0.0494 (inactive),0.365 (inactive)
Cc1ccccc1C(O)C1C=CC2C(=O)NC(=O)C2N1Nc1ccccn1 (configuration not stated),-1.07,1.21 (inactive),-0.777 (inactive),1.57 (inactive),0.543 (inactive),0.487 (inactive),-0.387 (inactive),-0.316 (inactive),-0.489,0.127,0.132 (inactive),0.11,-0.461,-1.11 (inactive),-0.0651 (inactive),-0.681 (inactive)
CC(C)C[C@@H]1NC(=O)[C@@H]2C[C@H](C(=O)NCCCCCCN)[C@H](c3cccc(OCCO)c3)N2C1=O,-0.821,-0.568 (inactive),0.542 (inactive),1.05 (inactive),0.379 (inactive),0.473 (inactive),-0.0795 (inactive),-0.74 (inactive),-0.0399,0.0264,1.6 (inactive),0.891,-0.969,-3.79 (inactive),-0.349 (inactive),-0.207 (inactive)
